± gives the standard deviation.
Key:
Details in all cases: modulator concentration 10 µM
[1] = tested on: RAW-Dual (murine macrophage reporter line); test: NF-kB reporter (SEAP) activity fold change vs agonist alone; higher = enhanced NF-kB activity
Procedure, shortened: (§1)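 Compound reached 10 μM final in each well by pin transfer, onto RAW-Dual murine macrophage reporter cells seeded at 50 000 per well in 384-well plates. After 1 hour at 37 °C, the cells were stimulated overnight with a PRR agonist. SEAP in the supernatant was read with QUANTI-Blue at 620 nm absorbance for NF-κB, and Lucia luciferase was read with QUANTI-Luc luminescence for IRF. Each signal was turned into fold change against the mean agonist-only control on the same plate, and two replicate plates were averaged with propagated errors.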

[2] = tested on: RAW-Dual (murine macrophage reporter line); test: IRF reporter (Lucia luciferase) activity fold change vs agonist alone; higher = enhanced IRF activity
Procedure, shortened: as §1

[3] = tested on: RAW-Dual (murine macrophage reporter line); test: viability score (confluency relative to resting cells, overnight) (fraction); higher = more viable, active = viable (0.7 or more)
Procedure, shortened: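 Overnight exposure to 10 μM final compound was carried out on RAW-Dual macrophages in 384-well plates. IncuCyte software generated two confluency masks over all wells imaged with IncuCyte. The viability score gives confluency in relation to resting cells. A compound met the cutoff if each mask exceeded 70% of resting cells.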

[4] = agonist: CpG ODN 1826 0.5 ug/mL

| SMILES | NF-kB reporter [1, 4] | NF-kB reporter ([1]; agonist: LPS 0.1 ug/mL) | NF-kB reporter ([1]; agonist: MPLA […]) | IRF reporter ([2]; agonist: 3'3'-cGAMP 10 ug/mL) | IRF reporter ([2]; agonist: LPS 0.1 ug/mL) | IRF reporter ([2]; agonist: MPLA […]) | viability score [3] |
| --- | --- | --- | --- | --- | --- | --- | --- |
| CN1C(CC(=O)c2ccccc2)CCCC1CC(O)c1ccccc1.Cl (centres undefined) | 0.601 ± 0.16 | 1.01 ± 0.097 | 0.964 ± 0.083 | 0.815 ± 0.041 | 0.996 ± 0.21 | 1.03 ± 0.15 | 0.988 (active) |
| Cc1ccc2sc(NC(=O)c3cccc(N4C(=O)CCC4=O)c3)nc2c1C | 0.946 ± 0.097 | 0.877 ± 0.074 | 1.11 ± 0.12 | 0.939 ± 0.03 | 1.39 ± 0.19 | 1.57 ± 0.21 | 1.02 (active) |
| COc1cccc(CCNC(=O)CC2CSc3nc4c(c(=O)n32)CCCC4)c1 (centres undefined) | 1.22 ± 0.069 | 1.07 ± 0.083 | 1.05 ± 0.096 | 0.886 ± 0.034 | 1.06 ± 0.052 | 1.13 ± 0.11 | 0.996 (active) |
| Cc1ccccc1C(=O)Nc1nc(C(C)(C)C)cs1 | 0.519 ± 0.056 | 0.997 ± 0.047 | 1.12 ± 0.11 | 0.777 ± 0.047 | 1.23 ± 0.13 | 1.35 ± 0.13 | 1 (active) |
| Cc1cccc(NC(=O)C(=Cc2ccco2)NC(=O)c2ccccc2I)c1 | 1.06 ± 0.087 | 1.06 ± 0.081 | 1.01 ± 0.072 | 0.953 ± 0.076 | 1.15 ± 0.099 | 1.11 ± 0.15 | 1.01 (active) |
| O=C(Cn1cnc(-c2ccc(F)cc2)cc1=O)N1CCOCC1 | 0.891 ± 0.06 | 1.07 ± 0.13 | 1.18 ± 0.075 | 1.04 ± 0.047 | 1.3 ± 0.27 | 1.44 ± 0.45 | 0.99 (active) |
| Cc1nnc(C)n1N=Cc1ccc(C(F)(F)F)cc1 | 0.898 ± 0.058 | 0.789 ± 0.061 | 0.962 ± 0.038 | 0.957 ± 0.04 | 0.909 ± 0.063 | 0.886 ± 0.093 | 0.996 (active) |
| Cl.Cl.O=C(O)COCCN1CCN(C(c2ccccc2)c2ccc(Cl)cc2)CC1 (centres undefined) | 0.906 ± 0.15 | 0.996 ± 0.29 | 0.892 ± 0.05 | 0.942 ± 0.029 | 1.17 ± 0.39 | 1.14 ± 0.11 | 0.987 (active) |
| CC(CN1c2ccccc2Sc2cccnc21)N(C)C.Cl (centres undefined) | 0.968 ± 0.075 | 0.926 ± 0.11 | 1.07 ± 0.042 | 1.03 ± 0.099 | 0.935 ± 0.14 | 0.921 ± 0.16 | 1 (active) |
| CN(C)CCC=C1c2ccccc2COc2ccccc21.Cl | 0.758 ± 0.18 | 1.01 ± 0.054 | 1.06 ± 0.067 | 0.576 ± 0.031 | 1.22 ± 0.21 | 1.17 ± 0.2 | 0.978 (active) |
| COc1cc(O)c(C(=O)Nc2nc(C(=O)NCCN(C(C)C)C(C)C)cs2)cc1OC | 1.25 ± 0.33 | 1.01 ± 0.073 | 1.13 ± 0.087 | 0.997 ± 0.038 | 0.907 ± 0.1 | 0.973 ± 0.18 | 0.994 (active) |
| CC(C)(C)C(=O)NCc1cccnc1-c1cccnc1 | 0.968 ± 0.052 | 1.02 ± 0.1 | 0.892 ± 0.047 | 0.972 ± 0.052 | 0.982 ± 0.061 | 0.97 ± 0.13 | 1.01 (active) |
| O=C(Cn1c(C(F)(F)F)nc2ccccc21)c1ccc(OC(F)F)cc1 | 0.916 ± 0.086 | 1.07 ± 0.084 | 0.884 ± 0.062 | 1.06 ± 0.061 | 1.3 ± 0.15 | 1.02 ± 0.072 | 1.01 (active) |
| Cl.Cl.OCCOCCN1CCN(C(c2ccccc2)c2ccc(Cl)cc2)CC1 (centres undefined) | 1.21 ± 0.051 | 1.51 ± 0.12 | 2.68 ± 0.22 | 0.726 ± 0.034 | 1.27 ± 0.25 | 1.45 ± 0.37 | 0.965 (active) |
| Cc1ccccc1C(OCCN(C)C)c1ccccc1.O=C(O)CC(O)(CC(=O)O)C(=O)O (centres undefined) | 1.35 ± 0.36 | 1.34 ± 0.23 | 2.11 ± 1 | 0.582 ± 0.024 | 1.51 ± 0.14 | 1.25 ± 0.12 | 0.981 (active) |
| CCCOc1ccc(CCC(=O)O)cc1 | 1.38 ± 0.33 | 1.08 ± 0.075 | 0.985 ± 0.035 | 1.07 ± 0.23 | 1.11 ± 0.05 | 1.05 ± 0.1 | 1 (active) |
| COc1ccc(C(=O)ON=C(N)c2ccc(OC)c(OC)c2)cc1OC | 0.825 ± 0.096 | 0.878 ± 0.09 | 0.971 ± 0.086 | 0.933 ± 0.078 | 1.1 ± 0.07 | 1.13 ± 0.11 | 1.01 (active) |
| O=[N+]([O-])c1ccccc1S(=O)(=O)NCc1ccc2c(c1)OCO2 | 1 ± 0.088 | 0.988 ± 0.075 | 0.937 ± 0.092 | 0.89 ± 0.028 | 1.05 ± 0.14 | 1.09 ± 0.2 | 1.03 (active) |
| CCOC(=O)c1ccc(NC(=O)c2sc(NC(=O)c3cc(OC)c(OC)c(OC)c3)c(C(=O)OCC)c2C)cc1 | 1 ± 0.095 | 1.02 ± 0.079 | 0.895 ± 0.058 | 0.969 ± 0.025 | 1.53 ± 0.25 | 1.14 ± 0.12 | 1.01 (active) |
| COc1ccc(Br)cc1C(=O)Nc1cc(C(F)(F)F)cc(C(F)(F)F)c1 | 1.2 ± 0.11 | 0.99 ± 0.096 | 1.01 ± 0.044 | 0.982 ± 0.036 | 0.991 ± 0.07 | 1.05 ± 0.14 | 0.999 (active) |
| CS(=O)(=O)N(CC(=O)NCC1CCCO1)c1ccc(Cl)c(C(F)(F)F)c1 (centres undefined) | 0.751 ± 0.071 | 0.821 ± 0.039 | 1.01 ± 0.09 | 0.993 ± 0.046 | 1.35 ± 0.095 | 1.52 ± 0.15 | 0.998 (active) |
| Cc1cc(C(=O)Nc2ccc(-n3nnn(C)c3=O)cc2)c(C)o1 | 1.01 ± 0.077 | 1.05 ± 0.083 | 0.809 ± 0.041 | 0.985 ± 0.064 | 1.25 ± 0.076 | 1.28 ± 0.17 | 1.01 (active) |
| O=C(Oc1ccc(Cl)c2cccnc12)c1cccc(Cl)c1 | 0.981 ± 0.16 | 1.05 ± 0.093 | 0.926 ± 0.11 | 0.994 ± 0.032 | 1.41 ± 0.21 | 1.45 ± 0.15 | 1 (active) |
| CCCCOc1ccc(CC(=O)NO)cc1 | 1.69 ± 0.38 | 1.56 ± 0.37 | 1.34 ± 0.076 | 0.241 ± 0.0073 | 0.87 ± 0.19 | 0.815 ± 0.062 | 0.999 (active) |
| CCCC(CCC)C(=O)O | 1.05 ± 0.099 | 1.01 ± 0.16 | 0.99 ± 0.045 | 0.957 ± 0.079 | 0.965 ± 0.032 | 0.897 ± 0.094 | 0.992 (active) |
| Cc1cccc(C(=O)NC2CCC(F)(F)CC2)c1 | 1.07 ± 0.068 | 0.934 ± 0.082 | 1.03 ± 0.058 | 0.823 ± 0.034 | 1.1 ± 0.058 | 0.99 ± 0.2 | 1 (active) |
| CCOC(C#CCN(CC)CC)(c1ccccc1)c1ccccc1.Cl | 0.215 ± 0.018 | 0.353 ± 0.049 | 0.424 ± 0.031 | 0.773 ± 0.051 | 0.813 ± 0.054 | 1.62 ± 0.4 | 0.0625 (inactive) |

Source: the supplement of paper PMC10646978
